# Assays:
# Conditions in all cases: concentration: 1 μM, replicates: in singlicate; n = 1
# PCTK2 = test system: T1, PCTK2
# T1 construct: gene CDK17
# PCTK3 = test system: T2, PCTK3
# T2 construct: gene CDK18
# PDGFRA = test system: PDGFRA
# PDGFRB = test system: PDGFRB
# PDPK1 = test system: PDPK1
# PFTAIRE2 = test system: PFTAIRE2
# PFTK1 = test system: T3, PFTK1
# T3 construct: gene CDK14
# PHKG1 = test system: PHKG1
# PHKG2 = test system: PHKG2
# PIK3C2B = test system: PIK3C2B
# PIK3C2G = test system: PIK3C2G
# PIK3CA = test system: PIK3CA
# PIK3CB = test system: PIK3CB
# PIK3CD = test system: PIK3CD
# PIK3CG = test system: PIK3CG
# PIK4CB = test system: T4, PIK4CB
# T4 construct: gene PI4KB
# PIKFYVE = test system: PIKFYVE
# PIM1 = test system: PIM1
# PIM2 = test system: PIM2
# PIM3 = test system: PIM3
# 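Further: KINOMEscan kinase panel screen.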
Compound,%Inh (PCTK2) [%],%Inh (PCTK3) [%],%Inh (PDGFRA) [%],%Inh (PDGFRB) [%],%Inh (PDPK1) [%],%Inh (PFTAIRE2) [%],%Inh (PFTK1) [%],%Inh (PHKG1) [%],%Inh (PHKG2) [%],%Inh (PIK3C2B) [%],%Inh (PIK3C2G) [%],%Inh (PIK3CA) [%],%Inh (PIK3CB) [%],%Inh (PIK3CD) [%],%Inh (PIK3CG) [%],%Inh (PIK4CB) [%],%Inh (PIKFYVE) [%],%Inh (PIM1) [%],%Inh (PIM2) [%],%Inh (PIM3) [%]
Cn1cc(-c2ccc3c(c2)CCN3C(=O)Cc2cccc(Cl)c2)c2c(N)ncnc21 [GSK2606590],0,7,84,100,40,18,32,17,0,89,0,0,15,0,39,0,0,31,0,8
Cc1ccc(C(=O)N2CC[C@@H](O)C2)cc1-n1c(C)cc(OCc2ccc(F)cc2F)c(Br)c1=O,0,7,4,77,30,2,12,0,0,0,0,0,0,0,0,0,28,0,7,1
Cl.c1ccc(-c2ccc3c(Nc4ccc5[nH]ncc5c4)ccnc3c2)nc1 [GW440137],14,20,90,89,0,12,19,0,0,3,0,6,0,2,5,0,7,0,0,9
CC(=O)N1CCN(c2ccc(Nc3nccc(-c4sc(C(C)C)nc4-c4cccc(NS(=O)(=O)c5cccc(Cl)c5)c4)n3)cn2)CC1 [GSK1660437],99.9,100,73,99,0,49,57,0,0,0,0,0,13,0,0,0,0,0,0,89
COc1cc2c(cc1OCCN1CCNCC1)ncc1c3ccc(C#N)cc3[nH]c21,9,0,96.4,89,9,53,9,98.7,99.3,0,0,8,0,3,31,33,14,10,92.2,52
Oc1cc(Nc2ccnc3cc(I)ccc23)ccc1F [GW552771],0,15,19,49,0,0,0,0,0,0,0,0,0,19,0,20,13,8,0,0
CN1CCN(CCCNc2nccc(-c3c(-c4ccc(F)cc4)nn4cc(C(F)(F)F)ccc34)n2)CC1 [GW621581],0,12,0,10,3,13,0,0,0,0,3,0,0,10,0,1,95.6,10,0,0
COc1cc(Nc2nccc(-c3c(-c4cccc(NC(=O)c5c(F)cccc5F)c4)nn4ccccc34)n2)cc(OC)c1OC [GSK323521],8,29,89,99.7,13,25,3,4,10,27,9,4,16,0,9,11,0,17,0,5
COCCOCCOc1cc2ncc3c4ccc(C#N)cc4[nH]c3c2cc1OC,6,13,98.2,92.9,34,48,21,94.5,97.7,0,12,0,0,0,0,0,47,29,94,49
O=C(O)C(F)(F)F.O=C(O)C(F)(F)F.O=c1[nH]ccc2nc(N[C@@H]3CCCNC3)nc(Nc3ccc(S(=O)(=O)N4CCOCC4)cc3)c12 [GSK2177277],98.3,96.2,97.5,100,100,61,65,97.7,94.7,51,0,0,0,0,80,59,69,97.5,98.8,99.8
Nc1ncc(-c2cccnc2)c2scc(-c3ccc4c(c3)CCN4C(=O)Cc3ccccc3)c12 [GSK683281],8,18,53,94.3,21,33,20,18,0,0,0,0,0,0,0,0,0,0,0,0
Cl.Cl.NCC(NC(=O)c1cc(-c2ccccc2)c(-c2ccnc3[nH]ccc23)s1)c1ccccc1 (centres unmarked) [GSK1321561],0,0,0,45,20,6,17,0,0,0,0,0,0,0,4,0,0,0,0,0
COc1cc(Nc2nccc(N3CCC(NC(=O)Nc4cccc(C(C)=O)c4)C3)n2)cc(OC)c1OC (centres unmarked) [GSK1379753],26,0,0,77,0,0,23,0,2,0,0,5,0,46,20,78,0,0,0,0
COc1cccc(-c2ccc3c(NC(=O)C4CC4)n[nH]c3n2)c1 [SB-710903],19,30,0,34,0,10,25,0,0,0,0,0,0,9,0,0,27,12,0,0
Fc1ccc(-c2ncn(C3CCNCC3)c2-c2ccnc(Oc3ccc(-c4ccccc4)cc3)n2)cc1 [SB-245391],1,2,23,12,21,13,9,0,0,27,39,40,40,73,39,31,15,23,4,16
Cc1cccc(NC(=O)Nc2ccc(Oc3ncnc4ccn(C)c34)cc2)c1,0,0,99.7,100,0,0,0,0,0,0,0,0,0,0,0,0,40,0,0,0
Nc1ncc(-c2ccc3nccc(-c4ccncc4)c3c2)cc1S(=O)(=O)N1CCOCC1 [GSK1627798],21,26,0,13,0,39,31,0,0,99.5,99.1,100,77,94.1,99.5,96.1,0,0,0,0
COc1ccc(Nc2nccc(N3CCC(NC(=O)Nc4cccc(OC)c4)C3)n2)cc1 (centres unmarked) [GSK1379742],0,21,0,23,15,10,2,17,0,13,0,0,0,0,0,1,0,0,0,3
O=c1[nH]cc(-c2ccc(N3CCOCC3)cc2)c2sc(-c3cn[nH]c3)cc12 [GSK2276055],28,15,32,63,0,34,42,0,6,9,0,21,11,3,21,8,31,77,51,67
CCc1ccc(-c2ccc3c(c2)-c2c(cnn2C)S(=O)(=O)N3C)cc1,10,0,0,6,4,0,0,5,0,8,0,5,0,0,2,12,53,1,0,0

Compound,%Inh (PCTK2) [%],%Inh (PCTK3) [%],%Inh (PDGFRA) [%],%Inh (PDGFRB) [%],%Inh (PDPK1) [%],%Inh (PFTAIRE2) [%],%Inh (PFTK1) [%],%Inh (PHKG1) [%],%Inh (PHKG2) [%],%Inh (PIK3C2B) [%],%Inh (PIK3C2G) [%],%Inh (PIK3CA) [%],%Inh (PIK3CB) [%],%Inh (PIK3CD) [%],%Inh (PIK3CG) [%],%Inh (PIK4CB) [%],%Inh (PIKFYVE) [%],%Inh (PIM1) [%],%Inh (PIM2) [%],%Inh (PIM3) [%]
Cl.c1ccc(-c2ccc3c(Nc4ccc5[nH]ccc5c4)ccnc3c2)nc1 [GW440138],6,28,99.2,99.9,0,0,14,0,0,0,0,0,37,2,0,0,16,0,0,0
Cn1cc(-c2ccc3c(c2)CCN3C(=O)Cc2cccc(F)c2)c2c(N)ncnc21 [GSK2603358],0,17,78,99.8,0,12,18,1,0,80,0,3,0,28,30,0,11,0,0,0
O=C(NC1CCN(c2ccnc(Nc3ccc(F)cc3)n2)C1)c1cc2ccccc2s1 (centres unmarked) [GSK1379716],11,32,0,28,0,25,13,19,7,0,0,0,0,0,0,0,4,20,0,11
c1ccc(Oc2ccc(Nc3ccnc4cc(-c5ccc(CNCCN6CCOCC6)o5)ccc34)cc2)nc1 [GW567145],0,2,65,89,0,6,11,3,0,0,0,0,0,0,0,0,50,0,0,0
c1ccc(-c2n[nH]cc2Nc2ccnc3ccccc23)nc1 [GW694077],0,9,20,65,0,16,18,0,30,29,15,0,0,0,14,95.7,0,81,7,79
CCS(=O)(=O)c1ccc(OC)c(Nc2nccc(-c3c(-c4cccc(NC(=O)c5c(F)cccc5F)c4)nn4ncccc34)n2)c1 [GSK326180],0,18,0,40,0,27,17,1,0,0,0,0,0,0,3,7,0,0,0,0
O=C(Nc1n[nH]c2cc(-c3ccoc3)ccc12)C1CC1 [SB-738481],51,22,62,90,0,21,29,0,0,7,0,0,13,5,12,8,1,0,0,0
Nc1ncnc2c1nc(-c1ccccc1)n2-c1ccccc1 [SKF-97293],0,0,36,0,2,6,25,17,0,4,6,16,27,17,13,29,20,39,0,24
CN(C)Cc1ccc(-c2ccc3c(Nc4ccc(Oc5ccccn5)cc4)ccnc3c2)o1 [GW567148],0,0,82,98.7,0,0,0,2,0,0,0,0,0,0,0,0,0,0,0,0
CCn1c(-c2nonc2N)nc2c(C#CC(C)(C)O)ncc(OCCCCN)c21.O=C(O)C(F)(F)F.O=C(O)C(F)(F)F [GSK507274],0,0,0,25,0,6,32,5,0,0,11,0,0,0,0,0,88,69,85,78
CCn1c(-c2nonc2N)nc2c(C#CC(C)(C)O)nc(OC[C@H](N)c3ccccc3)cc21 [GSK943949],0,0,11,5,0,0,0,0,5,0,11,0,0,0,0,0,60,0,23,0
C[C@@H]1CC[C@@H](C(=O)Nc2ccccc2)CN1c1cc(-c2ccc3c(N)n[nH]c3c2)nc(N)n1 [GSK2286062],13,10,0,23,64,7,29,0,21,0,0,0,0,0,2,0,0,31,0,4
CN(C)S(=O)(=O)c1cc(-c2ccc3nccc(-c4cccc(S(N)(=O)=O)c4)c3c2)cnc1N [GSK1669921],0,0,0,16,9,31,17,0,8,95.5,96,100,96.6,98.8,99.9,96.5,96.6,19,0,12
O=C(Nc1n[nH]c2nc(-c3ccc(O)cc3)ccc12)C1CC1 [SB-710363],56,6,48,32,5,28,14,5,0,0,0,0,0,0,2,20,0,45,89,81
COC(=O)Nc1nc2cc(Oc3ccc(NC(=O)Nc4cc(C(F)(F)F)ccc4F)cn3)ccc2[nH]1.Cl.Cl [GW681170],16,16,94.7,99.8,0,68,21,0,0,0,0,0,5,0,0,0,0,9,0,0
Nc1n[nH]c2cnc(-c3ccccc3)cc12 [SB-642124],0,10,0,21,0,3,19,0,0,0,0,0,0,0,0,14,0,38,0,13
O=C(Nc1cccc(-c2nn3ccccc3c2-c2ccnc(Nc3cccc(F)c3)n2)c1)c1c(F)ccc(F)c1Cl [GSK357952],0,9,18,99.7,36,20,2,0,0,0,21,0,0,0,0,24,0,10,0,0
C[C@@H](Oc1cc(-n2cnc3cc(-c4ccnc(NCCS(C)(=O)=O)c4)ccc32)sc1C(N)=O)c1ccccc1Cl [GSK907232],9,25,71,97.4,28,14,12,0,2,0,0,0,0,39,1,9,0,19,0,27
Cc1ccc(C(=O)Nc2ccc(Nc3ccnc4cc(-c5nccs5)ccc34)cc2O)cc1.Cl [GW494702],0,0,28,74,10,7,0,4,0,0,23,0,0,0,0,30,0,0,6,0
CSc1cccc2c(-c3ccncn3)c(-c3ccc(F)cc3)nn12 [GW514786],0,14,0,7,0,20,28,12,0,0,0,0,0,0,0,0,19,0,0,15
